Consider 34 compounds from ChEMBL document CHEMBL1961873, “Compounds: GSK PKIS; Assays: Nanosyn kinase panel” (2012).

One may read the inhibition as the change of the read-out against control, counted positive when it falls.

The subject of one experiment is Tyrosine-protein kinase ABL1 (Homo sapiens), P00519 [Q252H]. The conditions noted are these: at 0.1 µM.
In the case of `CNC(=O)c1cncc(/C=C/c2c(C)cccc2C)c1`, the inhibition came out at 14.5%. As to `NCc1ccc(-n2c(-c3nonc3N)nc3cnccc32)cc1`, the inhibition stood at 4.57%. Same read-out and setting: then `Fc1ccc(-c2ncn(C3CCNCC3)c2-c2ccnc(Oc3ccc4c(c3)OCO4)n2)cc1`, with 4.09%. Same read-out and setting: for `C#Cc1cccc(Nc2ncnc3ccc(OCCCCNCCS(C)(=O)=O)cc23)c1` the value was 6.79%; for `NS(=O)(=O)c1ccc(N/N=C2\C(=O)Nc3ccc(-c4cnco4)cc32)cc1`, 3.05%; for `O=C(NCC1CC1)c1ccc(-c2cccc(C(=O)NC3CC3)c2)cc1`, 2.78%. Take `CCS(=O)(=O)c1ccc(OC)c(Nc2ncc(-c3ccccc3Cl)o2)c1`: the inhibition was 5.67%. Still for that read-out and setting: for `COc1ccc(-c2ccc3c(NC(=O)C4CC4)n[nH]c3n2)cc1` the value was 0.06%; for `NC(=O)c1cc(-c2ccncc2)cc(-c2ccccc2)c1N`, 9.54%; for `Fc1ccc(-c2c(-c3ccncc3)nc3n2CCS3)cc1`, 1.69%. On the same count and under the same terms, then `COc1ccc2cc(-c3c(-c4ccncc4)nc(-c4ccc(S(C)(=O)=O)cc4C)n3C)ccc2c1`, with 6.25%; and `Fc1ccc(-c2ncn(C3CCNCC3)c2-c2ccnc(Oc3ccc(Oc4ccccc4)cc3)n2)cc1`, with 1.63%.

As for `COc1cc(Nc2ncc3c(C)nc(-c4cccc(C(F)(F)F)c4)n3n2)cc(OC)c1OC`, the inhibition amounted to 4.02%. Same read-out and setting: then `CN(c1ccc(NC(=O)Nc2c(Cl)cccc2Cl)cc1)c1ccnc(Nc2cccc(CS(C)(=O)=O)c2)n1`, with 39.3%; and `COc1cc2ncn(-c3cc(OCc4cccs4)c(C(N)=O)s3)c2cc1OC`, with 8.78%; and `NC(=O)Cc1ccccc1Oc1nccc(-c2c(-c3ccc(F)cc3)ncn2C2CCNCC2)n1`, with 2.24%.

As for `C/C(Nc1ccc(S(N)(=O)=O)cc1)=C1/C(=O)Nc2ccccc21`, the inhibition was found to be 2.51%. The same measure, in the same setting: then `Fc1ccc(-c2ncn(CCCN3CCOCC3)c2-c2ccncc2)cc1`, with -1.12%; and `FC(F)(F)c1cccc(Nc2nccc(-c3cnn4nc(-c5ccccc5)ccc34)n2)c1`, with 1.86%.

For the next experiment the test system is unchanged. The conditions noted are these: at 1 µM.
In the case of `O=C(Nc1ccc(Oc2ccc3[nH]c(NC(=O)c4ccccc4)nc3c2)cc1)Nc1cc(C(F)(F)F)ccc1F`, the inhibition came out at 74.6%.

Regarding `CCS(=O)(=O)c1ccc(OC)c(Nc2ncc(-c3cccc(-c4ccccc4F)c3)o2)c1`, the inhibition was 84.6%. Still for that read-out and setting: for `C[C@@H](Oc1cc(-n2cnc3ccc(OCC4CCN(C)CC4)cc32)sc1C(N)=O)c1ccccc1Cl` the value was 8.32%; for `Clc1ccc(CNc2nccc(-c3cnn4ncccc34)n2)cc1`, 6.07%; for `COc1ccc(C2=C(N3CCc4ccccc43)C(=O)NC2=O)cc1`, 6.15%. Still for that read-out and setting: for `CCN(CC)Cc1ccc(Nc2nccc(-c3cnn4ncccc34)n2)cc1` the value was 43.2%; for `COc1cc2ncn(-c3cc(OCc4ccccc4C(F)(F)F)c(C(C)=O)s3)c2cc1OC`, 4.96%; for `Fc1ccc(-c2nc3n(c2-c2ccncc2)CCS3)cc1`, 5.38%. Same read-out and setting: then `COc1cccc(/C=N/Nc2ncnc3c2cnn3-c2cccc(OC)c2)c1`, with 54.9%; and `CS(=O)(=O)CCNCc1ccc(-c2ccc3ncnc(Nc4ccc(OCc5ccccc5)c(Br)c4)c3c2)o1`, with 4.09%; and `COc1cc(N2CCN(C(C)C)CC2)ccc1Nc1nc(Nc2ccc(F)cc2C(=O)NC[C@@H](O)CO)c2cc[nH]c2n1`, with 4.72%.

`CN(C)c1ccc2c(c1)/C(=C/Nc1ccc(S(N)(=O)=O)cc1)C(=O)N2`: the inhibition stood at 17.8%. Regarding `CN(C)CCCNc1nccc(-c2c(-c3ccc(F)cc3)nn3cc(C(F)(F)F)ccc23)n1`, the inhibition was determined as 5.19%.

Consider `Nc1nccc(-c2c(-c3ccc(F)cc3)ncn2C2CCC(O)CC2)n1` (stereo not drawn), for which the inhibition was 33.9%. Still for that read-out and setting: then `COc1cc2ncn(-c3cc(OCCc4ccccc4)c(C(N)=O)s3)c2cc1OC`, with 10.7%; and `CNC(=O)c1cncc(/C=C/c2c(C)cccc2C)c1`, with 60.2%; and `NCc1ccc(-n2c(-c3nonc3N)nc3cnccc32)cc1`, with 1.69%. Regarding `Fc1ccc(-c2ncn(C3CCNCC3)c2-c2ccnc(Oc3ccc4c(c3)OCO4)n2)cc1`, the inhibition turned out to be 6.75%. On the same count and under the same terms, for `C#Cc1cccc(Nc2ncnc3ccc(OCCCCNCCS(C)(=O)=O)cc23)c1` the value was 22.7%. On the same count and under the same terms, then `NS(=O)(=O)c1ccc(N/N=C2\C(=O)Nc3ccc(-c4cnco4)cc32)cc1`, with 13.3%.

With `O=C(NCC1CC1)c1ccc(-c2cccc(C(=O)NC3CC3)c2)cc1`, the inhibition is 4.27%. Still for that read-out and setting: for `CCS(=O)(=O)c1ccc(OC)c(Nc2ncc(-c3ccccc3Cl)o2)c1` the value was 26.3%. For `COc1ccc(-c2ccc3c(NC(=O)C4CC4)n[nH]c3n2)cc1`, the inhibition was 13.6%. On the same count and under the same terms, for `NC(=O)c1cc(-c2ccncc2)cc(-c2ccccc2)c1N` the value was 38.8%; for `Fc1ccc(-c2c(-c3ccncc3)nc3n2CCS3)cc1`, 4.11%. Same read-out and setting: for `COc1ccc2cc(-c3c(-c4ccncc4)nc(-c4ccc(S(C)(=O)=O)cc4C)n3C)ccc2c1` the value was 22.4%. On the same count and under the same terms, then `Fc1ccc(-c2ncn(C3CCNCC3)c2-c2ccnc(Oc3ccc(Oc4ccccc4)cc3)n2)cc1`, with 2.88%; and `COc1cc(Nc2ncc3c(C)nc(-c4cccc(C(F)(F)F)c4)n3n2)cc(OC)c1OC`, with 13.4%. On to `CN(c1ccc(NC(=O)Nc2c(Cl)cccc2Cl)cc1)c1ccnc(Nc2cccc(CS(C)(=O)=O)c2)n1`, for which the inhibition is 72.3%. Same read-out and setting: for `COc1cc2ncn(-c3cc(OCc4cccs4)c(C(N)=O)s3)c2cc1OC` the value was 46.3%; for `NC(=O)Cc1ccccc1Oc1nccc(-c2c(-c3ccc(F)cc3)ncn2C2CCNCC2)n1`, 1.77%; for `C/C(Nc1ccc(S(N)(=O)=O)cc1)=C1/C(=O)Nc2ccccc21`, 13.6%. On the same count and under the same terms, for `Fc1ccc(-c2ncn(CCCN3CCOCC3)c2-c2ccncc2)cc1` the value was -0.09%; for `FC(F)(F)c1cccc(Nc2nccc(-c3cnn4nc(-c5ccccc5)ccc34)n2)c1`, 5.75%.
